# This is part of a sample that, as a whole, favours compounds with a hit. Of some 79,000 tested, about 15% had one in any assay. Values without a mark were called inactive. Activity calls are given as the source filed them. Cut-off read from the data, not from the text of the source: active = growth inhibition above about 70%; inactive = the rest.
# Columns and labels:
# [1] = NCI Yeast Anticancer Drug Screen. Data for the rad50 strain (AID 155);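 note: 0% = growth of vehicle-only cultures of the same strain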; settings: S. cerevisiae rad50 strain growth inhibition, hits give high values; at 50.0 µM unless noted
# In short: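 DNA repair mutant yeast, compound exposure, growth read-out; inhibition is taken relative to vehicle.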
# [2] = NCI Yeast Anticancer Drug Screen. Data for the mec2-1 strain (AID 157); settings: S. cerevisiae mec2-1 strain, hits give high values; at 50.0 µM unless noted
# In short: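 Vehicle-treated cultures served as reference for growth inhibition of compound-exposed mec2-1 yeast.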
# [3] = NCI Yeast Anticancer Drug Screen. Data for the sgs1 mgt1 strain (AID 161);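 note: 0% = growth of cultures given vehicle only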; settings: S. cerevisiae sgs1 mgt1 strain, hits give high values; at 50.0 µM unless noted
# In short: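 Mutant yeast exposed to compound; growth scored against vehicle-only wells.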
# [4] = NCI Yeast Anticancer Drug Screen. Data for the cln2 rad14 strain (AID 165);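 note: 0% = growth equal to vehicle treated cultures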; settings: S. cerevisiae cln2 rad14 strain, hits give high values; at 50.0 µM unless noted
# In short: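 Each compound was tested on cln2 rad14 yeast. Inhibition of growth was calculated against vehicle-exposed controls.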
# [5] = NCI Yeast Anticancer Drug Screen. Data for the bub3 strain (AID 167); settings: S. cerevisiae bub3 mutant strain, hits give high values; at 50.0 µM unless noted
# In short: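 In this screen, a yeast mutant lacking normal mitotic checkpoint function is challenged with compound. Relative growth versus vehicle gives the inhibition value.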
# [6] = NCI Yeast Anticancer Drug Screen. Data for the mlh1 rad18 strain (AID 175); settings: S. cerevisiae mlh1 rad18 strain growth inhibition, hits give high values; at 50.0 µM unless noted
# In short: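 Vehicle-treated cultures served as the reference for growth inhibition in a yeast strain carrying DNA damage repair alterations exposed to each compound.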
SMILES,growth inhibition [1],growth inhibition [2],growth inhibition [3],growth inhibition [4],growth inhibition [5],growth inhibition [6]
Cn1c(=O)[nH]c(=O)c2nc(-c3ccccc3)cnc21,-11.9%,12.3%,2.55%,-13.6%,-2.7%,-0.65%
CCCCCCC/C=C/C1CC(=O)OC1=O (configuration not stated),18.4%,11.2%,9.55%,7.05%,4.05%,29.6%
Cc1cccc(NC(=O)Nc2ccccc2F)n1,-2.7%,5.65%,-8.95%,-26.9%,-6.95%,-12.1%
CC(C)CCn1c(=O)c2c(ncn2C)n(C)c1=O,21.9%,20.3%,22.9%,10.2%,-0.5%,13.2%
O=S=Nc1c(Cl)cc(Cl)cc1Cl,1.1%,-20.1%,1.55%,-18.6%,11.7%,-0.6%
O=C1/C(=C\c2ccccc2)Sc2cc[nH]c21,13.5%,1.3%,4.5%,-1.95%,-1.85%,17.2%
NC(N)=NC(N)=Nc1cc(Cl)c(Cl)cc1Cl,98.2% (active),99.5% (active),99.3% (active),98.8% (active),99.2% (active),99.3% (active)
O=c1oc(-c2ccc([N+](=O)[O-])cc2)nc2cc(Cl)ccc12,17.8%,9.15%,44.7%,8.85%,44.9%,18.6%
Cc1cc2ccccc2c(N=Cc2cc(Br)cc(Br)c2O)c1C#N,59.8%,87.5% (active),96.8% (active),60.2%,83.8% (active),97.8% (active)
C=CCCC(CCC=C)(C(=O)O)C(=O)O,-7.1%,-9.7%,-16.7%,6.65%,-20.9%,-36.8%
CCOC(=O)Nc1ccccc1OCC,-10.6%,2%,-4.3%,-90%,6.2%,-3.45%
Cc1cc(C)c2ccc(Cl)nc2n1,-6.75%,0.55%,-7.35%,9.35%,-4.35%,6.1%
NC1N=Nc2ccccc21 (configuration not stated),0.05%,-5.95%,13.3%,4.3%,-1.6%,41.3%
CCCCOc1c(Cl)c(Cl)cc(Cl)c1Cl,-10.1%,-15.8%,-3.5%,2.2%,2.05%,-17.1%
NC(=O)C(=Cn1c(=S)[nH]c2ccc([N+](=O)[O-])cc21)C(N)=O,-10%,-40.9%,-9.9%,11.7%,-22.6%,31.9%
O=C(O)c1ccc(Cl)o1,7.7%,-3.6%,-23.1%,-1.05%,10.1%,5.6%
O=C(O)CCCCC1CCCCC1,53.1%,17.1%,38.8%,17.1%,33.6%,43.1%
NC(=O)c1c(NC=O)ncn1C1OCC(O)C(O)C1O (configuration not stated),-7.95%,-3.85%,2%,-42%,-1.3%,12.8%
O=C(O)c1ccc(P(=O)(O)O)cc1[N+](=O)[O-],26.4%,9.65%,-9.45%,1.75%,4.25%,-7%
C=C1N(c2cc3ccccc3o2)C(=O)OC12CCCCC2,-37.5%,-2.2%,-8%,8.8%,-2.55%,18.9%
CC1=C2CC(C)(C)/C=C\C(=O)/C(C)=C\C3=C[C@H](C)C[C@]3(O2)C1=O,60.8%,71.2% (active),72.8% (active),40.4%,64.4%,79.8% (active)

SMILES,growth inhibition [1],growth inhibition [2],growth inhibition [3],growth inhibition [4],growth inhibition [5],growth inhibition [6]
OC1COC(CCl)OC1C1OC(CCl)OCC1O (configuration not stated),10.2%,23.6%,17.9%,6.3%,19.4%,25.9%
COC(=O)CSc1cc(Cl)c(C)cc1S(=O)(=O)Nc1n[nH]c(N)n1,-14.2%,-7.5%,-11%,-6.65%,-9.75%,10.2%
O=C(O)CCC(CC(=O)O)C(=O)O (configuration not stated),19.1%,4.95%,16%,13.7%,23.9%,15.4%
Cc1ncc([N+](=O)[O-])n1CC(O)Cn1cnc([N+](=O)[O-])n1 (configuration not stated),-19%,-6.5%,-1.75%,-4.2%,-4.35%,-31.4%
Cc1cccc(NC(=O)C(=O)C(C(=O)c2ccc3ccccc3c2)C2OC(=O)c3ccccc32)c1C (configuration not stated),-3.95%,4.75%,13.5%,-59.5%,5.75%,-6.75%
CCCCOC(=O)C(O)Cc1ccoc1 (configuration not stated),5.25%,-33.9%,-17.9%,12.9%,-14.4%,-14.4%
O=c1cc(C(F)(F)F)[nH]c2ccc(F)cc12,1.95%,-10.4%,6.4%,-27.6%,-27%,7.55%
CN(C)C=Nc1ccc2c3c(cccc13)-c1ccccc1-2,-2.9%,-24.1%,47.5%,-0.35%,51.1%,41%
Clc1cccc(NC2=NCCN=C(Nc3cccc(Cl)c3Cl)SS2)c1Cl,8.6%,-17.5%,-0.75%,5.85%,3.75%,6.55%
CCOC(=O)C(CCCCNC(=O)CC)NC(=O)CC (configuration not stated),3.5%,1.3%,3.3%,3.55%,11.2%,2.65%
Cc1ccc(N(C)S(=O)(=O)c2ccccc2[N+](=O)[O-])cc1,19.1%,-17.6%,28.3%,12.1%,14.1%,19.6%
C=CCN(N=O)C(=O)N(CCCCC(NC(C)=O)C(=O)NCc1ccccc1)Cc1ccccc1 (configuration not stated),-0.95%,-13.1%,-21.4%,-26.5%,-22.3%,-17.1%
Cc1ccc(NC(=O)Oc2ccc(-c3ccccc3)cc2Br)c(Br)c1,52.1%,58%,54.6%,40%,51.9%,53.7%
CC1OC(n2cnc3c(NC(=O)c4ccccc4)ncnc32)C(O)C2OC12 (configuration not stated),-1.15%,-3.05%,8.75%,13.4%,2.95%,14.8%
O=c1oc(=O)c2cc3c(=O)oc(=O)c3cc12,-21.4%,11.1%,-6.75%,-28%,7.1%,-5.6%
O=C1CN(CCN2CC(=O)N(CN3CCOCC3)C(=O)C2)CC(=O)N1CN1CCOCC1,9.55%,3%,2.6%,3.8%,-16.1%,83.9% (active)
CCOC(=O)/C(C)=C\C=C(\C)CCC=C(C)C,-8.8%,-19.1%,-2.45%,-28.3%,-15.2%,15.4%
CCOC(=O)C(=O)Nc1c(C)cccc1C(C)(C)C,-22.1%,-30.4%,-4.35%,3.55%,-16.8%,-7.05%
NC(=O)Nc1ccccc1-c1ccccc1,-0.6%,-11.2%,13.8%,-26.4%,-10.8%,7.45%
NC(=O)CCCO,6.1%,-2.65%,-3.25%,6.6%,3.25%,2.4%
Cc1ccc2nc(C=Nc3ccccc3Cl)cc(C)c2c1,-7.4%,-5.85%,-9.3%,17.8%,-4.45%,3.2%
